{"source": "ChEMBL document CHEMBL3988442", "about": "“University of Dundee, Small-Polar-MMV Screening Library” (2021)"}
{"target": "T1, Aspartate--tRNA(Asp/Asn) ligase (Mycobacterium tuberculosis (strain ATCC 25618 / H37Rv)) (UniProt P9WFW3)", "T1 sequence (whole entry)": "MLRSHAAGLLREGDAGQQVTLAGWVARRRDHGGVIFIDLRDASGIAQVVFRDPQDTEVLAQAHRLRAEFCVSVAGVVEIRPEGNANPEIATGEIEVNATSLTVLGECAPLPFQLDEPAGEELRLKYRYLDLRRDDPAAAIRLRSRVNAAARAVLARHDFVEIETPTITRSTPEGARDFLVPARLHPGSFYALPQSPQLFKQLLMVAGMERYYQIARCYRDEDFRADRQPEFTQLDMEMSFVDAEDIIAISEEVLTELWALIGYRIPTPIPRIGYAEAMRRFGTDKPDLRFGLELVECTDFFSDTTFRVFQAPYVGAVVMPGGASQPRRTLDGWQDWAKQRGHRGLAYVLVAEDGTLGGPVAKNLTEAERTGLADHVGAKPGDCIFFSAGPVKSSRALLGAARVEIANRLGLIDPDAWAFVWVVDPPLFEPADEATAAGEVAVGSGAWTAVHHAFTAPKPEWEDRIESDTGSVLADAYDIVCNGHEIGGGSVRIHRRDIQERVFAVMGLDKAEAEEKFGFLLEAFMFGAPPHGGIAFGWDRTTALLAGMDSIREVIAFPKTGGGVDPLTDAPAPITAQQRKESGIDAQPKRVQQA", "assay": "Assay for Asp RNA synthetase-1 from Mycobacterium tuberculosis", "format": "functional", "set-up": "scale not given: direction of the effect not stated beside the values", "conditions": "30 µM", "units": {"Percent Effect": "%"}}
{"smiles": "O=C(NCc1ccccc1CN1CCC(O)CC1)Nc1ccncc1", "Percent Effect": -0.167}
{"smiles": "O=c1oc(-c2ccc(F)cc2)nn1CN1CCN(C2CCCC2)CC1", "Percent Effect": 0.546}
{"smiles": "COCC(=O)N1CCN(C(=O)c2scnc2C)CC1", "Percent Effect": -5.75}
{"smiles": "CN(Cc1ccc(Cl)c(Cl)c1)C(=O)CNC(N)=O", "Percent Effect": 0.719}
{"smiles": "O=C(NC1CCN(c2snc3ccccc23)CC1)C1CCC1", "Percent Effect": 4.7}
{"smiles": "CC(NC1CCN(CCS(C)(=O)=O)CC1)c1ccc(Cl)cc1", "note": "(stereo not given)", "Percent Effect": 7.04}
{"smiles": "Cn1ccc(C(=O)N2CCCC(Cc3cccc4ncccc34)C2)n1", "note": "(stereo not given)", "Percent Effect": -2.07}
{"smiles": "Cc1cc(C(F)(F)F)nn1C(C)C(=O)Nc1ccncc1", "note": "(stereo not given)", "Percent Effect": -0.755}
{"smiles": "COc1ccccc1C(=O)N(C)Cc1ncc(C)c(OC)c1C", "Percent Effect": -4.81}
{"smiles": "CCn1cc(NC(=O)CCc2ccc3c(c2)OCCCO3)cn1", "Percent Effect": -3.45}
{"smiles": "O=C(CCCc1cn[nH]c1)N1C[C@@H](CN2CCOCC2)[C@@H](CO)C1", "Percent Effect": 4.17}
{"smiles": "CC(O)CN1CCC(CNCc2ccc(S(C)(=O)=O)cc2)CC1", "note": "(stereo not given)", "Percent Effect": 3.1}
{"smiles": "CNCC(=O)N1CC(c2cc(Nc3ncccn3)nc(C)n2)C1", "Percent Effect": -3.19}
{"smiles": "Cn1ncc(NCc2cc(F)cc(F)c2)c(Cl)c1=O", "Percent Effect": -1.31}
{"smiles": "CN(C)c1cc2c(nn1)CCN(C(=O)C1Cc3ccccc3S1)C2", "note": "(stereo not given)", "Percent Effect": 1.89}
{"smiles": "CC(C)NC(=O)c1sccc1N(C)S(=O)(=O)c1ccc(Cl)cc1", "Percent Effect": 4.25}
{"smiles": "Cc1noc([C@@H]2CCCN2C(=O)C2CCN(C(=O)C3CCC3)CC2)n1", "Percent Effect": 6.9}
{"smiles": "CC(C(N)=O)S(=O)(=O)Cc1cc(Cl)c2c(c1)OCO2", "note": "(stereo not given)", "Percent Effect": -7.47}
{"smiles": "COc1cc(C(=O)N(Cc2ccco2)C2CC2)cc2c1OCCO2", "Percent Effect": 1.56}
{"smiles": "Cc1cc(F)c(S(=O)(=O)NCCCN2CCC(O)CC2)cc1F", "Percent Effect": 11.3}
{"smiles": "CN1CCCc2cc(CNC(=O)c3ccncc3)ccc21", "Percent Effect": -7.79}
{"smiles": "CC(C)c1cc(NC(=O)CN2CCCC2Cn2cccn2)on1", "note": "(stereo not given)", "Percent Effect": -1.29}
{"smiles": "CC(=O)NCC1CCN(C(=O)c2csc(-c3ccc(C)cc3C)n2)CC1", "Percent Effect": 5.3}
{"smiles": "Cc1ccc(-c2nc(CN3CCC(C(=O)N(C)C)CC3)cs2)o1", "Percent Effect": 4.21}
{"smiles": "COc1c(C2CCCN2C(=O)c2ccc3cc[nH]c3c2)c(C)nn1C", "note": "(stereo not given)", "Percent Effect": -1.15}
{"smiles": "CN(C)C(=O)N1C[C@@H]2CCCO[C@@H]2[C@H](N(C)Cc2ccco2)C1", "Percent Effect": -1.32}
{"smiles": "Cc1ccsc1C(=O)N1CC(C(=O)N2CCOCC2)C2(CCOCC2)C1", "note": "(stereo not given)", "Percent Effect": 7.88}
{"smiles": "COc1cccc2c1OCC(C(=O)N1CCC(N3CCOC3=O)CC1)C2", "note": "(stereo not given)", "Percent Effect": -3.21}
{"smiles": "COCC1CC2(CCN(Cc3ccc(OC)cc3)CC2)CN1C(C)C", "note": "(stereo not given)", "Percent Effect": -1.24}
{"smiles": "CC(OCC(F)(F)F)C(=O)NCc1ccc(-n2cncn2)nc1", "note": "(stereo not given)", "Percent Effect": -3.63}
{"smiles": "CC(C)N(C)S(=O)(=O)N(C)Cc1ccc2c(c1)OCO2", "Percent Effect": -7.16}
{"smiles": "Cc1ccc(N2CCCC3(COCCN(c4nccs4)C3)C2)nn1", "note": "(stereo not given)", "Percent Effect": -0.638}
{"smiles": "O=C(CCc1nc2cccnc2[nH]1)NCc1cccnc1", "Percent Effect": -0.232}
{"smiles": "CC(=O)N1CCC(Cc2cnc(-c3c(C)n[nH]c3C)cn2)C1", "note": "(stereo not given)", "Percent Effect": -11.6}
{"smiles": "Clc1snnc1CN1CCCCC1Cn1cncn1", "note": "(stereo not given)", "Percent Effect": -1.89}
{"smiles": "Cc1cccc(N2CCN(C(=O)Nc3cnn(CC(N)=O)c3)CC2)c1", "Percent Effect": -2.01}
{"smiles": "O=C(c1cnccn1)N1CCCC2(COCCN(CC3CC3)C2)C1", "note": "(stereo not given)", "Percent Effect": 3.16}
{"smiles": "CCn1ccnc1CN1CCN(C(C)C(=O)N2CCC(C)CC2)CC1", "note": "(stereo not given)", "Percent Effect": -3.5}
{"smiles": "CCc1ncc2c(n1)CN(CC(=O)Nc1nnc(C)s1)CC2", "Percent Effect": 4.25}
{"smiles": "O=C1CC(c2ccc(C(=O)O)cc2)c2ncn(-c3ccccc3)c2N1", "note": "(stereo not given)", "Percent Effect": 19.5}
{"target": "Shiga toxin 2 (Escherichia coli O157:H7) (UniProt P09385+P09386)", "assay": "E. coli 0.157:H7 Shiga Toxin SOP - stx2 screening assay", "format": "functional", "set-up": "scale not given: direction of the effect not stated beside the values", "conditions": "30 µM", "units": {"Percent Effect": "%"}}
{"smiles": "O=C(NCc1ccccc1CN1CCC(O)CC1)Nc1ccncc1", "Percent Effect": -42}
{"smiles": "O=c1oc(-c2ccc(F)cc2)nn1CN1CCN(C2CCCC2)CC1", "Percent Effect": -2.79}
{"smiles": "COCC(=O)N1CCN(C(=O)c2scnc2C)CC1", "Percent Effect": -11}
{"smiles": "CN(Cc1ccc(Cl)c(Cl)c1)C(=O)CNC(N)=O", "Percent Effect": 10.2}
{"smiles": "O=C(NC1CCN(c2snc3ccccc23)CC1)C1CCC1", "Percent Effect": -22.1}
{"smiles": "CC(NC1CCN(CCS(C)(=O)=O)CC1)c1ccc(Cl)cc1", "note": "(stereo not given)", "Percent Effect": -1.87}
{"smiles": "Cn1ccc(C(=O)N2CCCC(Cc3cccc4ncccc34)C2)n1", "note": "(stereo not given)", "Percent Effect": -7.58}
{"smiles": "Cc1cc(C(F)(F)F)nn1C(C)C(=O)Nc1ccncc1", "note": "(stereo not given)", "Percent Effect": -29.5}
{"smiles": "COc1ccccc1C(=O)N(C)Cc1ncc(C)c(OC)c1C", "Percent Effect": 11.8}
{"smiles": "CCn1cc(NC(=O)CCc2ccc3c(c2)OCCCO3)cn1", "Percent Effect": -47.1}
{"smiles": "O=C(CCCc1cn[nH]c1)N1C[C@@H](CN2CCOCC2)[C@@H](CO)C1", "Percent Effect": -29.7}
{"smiles": "CC(O)CN1CCC(CNCc2ccc(S(C)(=O)=O)cc2)CC1", "note": "(stereo not given)", "Percent Effect": -4.03}
{"smiles": "CNCC(=O)N1CC(c2cc(Nc3ncccn3)nc(C)n2)C1", "Percent Effect": -3.14}
{"smiles": "Cn1ncc(NCc2cc(F)cc(F)c2)c(Cl)c1=O", "Percent Effect": -23.1}
{"smiles": "CN(C)c1cc2c(nn1)CCN(C(=O)C1Cc3ccccc3S1)C2", "note": "(stereo not given)", "Percent Effect": -20.9}
{"smiles": "CC(C)NC(=O)c1sccc1N(C)S(=O)(=O)c1ccc(Cl)cc1", "Percent Effect": -18.9}
{"smiles": "Cc1noc([C@@H]2CCCN2C(=O)C2CCN(C(=O)C3CCC3)CC2)n1", "Percent Effect": -35.4}
{"smiles": "CC(C(N)=O)S(=O)(=O)Cc1cc(Cl)c2c(c1)OCO2", "note": "(stereo not given)", "Percent Effect": 26.2}
{"smiles": "COc1cc(C(=O)N(Cc2ccco2)C2CC2)cc2c1OCCO2", "Percent Effect": -6.37}
{"smiles": "Cc1cc(F)c(S(=O)(=O)NCCCN2CCC(O)CC2)cc1F", "Percent Effect": -69.6}
{"smiles": "CN1CCCc2cc(CNC(=O)c3ccncc3)ccc21", "Percent Effect": -75.2}
{"smiles": "CC(C)c1cc(NC(=O)CN2CCCC2Cn2cccn2)on1", "note": "(stereo not given)", "Percent Effect": 29.8}
{"smiles": "CC(=O)NCC1CCN(C(=O)c2csc(-c3ccc(C)cc3C)n2)CC1", "Percent Effect": 14}
{"smiles": "Cc1ccc(-c2nc(CN3CCC(C(=O)N(C)C)CC3)cs2)o1", "Percent Effect": -24.2}
{"smiles": "COc1c(C2CCCN2C(=O)c2ccc3cc[nH]c3c2)c(C)nn1C", "note": "(stereo not given)", "Percent Effect": 3.54}
{"smiles": "CN(C)C(=O)N1C[C@@H]2CCCO[C@@H]2[C@H](N(C)Cc2ccco2)C1", "Percent Effect": -18.8}
{"smiles": "Cc1ccsc1C(=O)N1CC(C(=O)N2CCOCC2)C2(CCOCC2)C1", "note": "(stereo not given)", "Percent Effect": -8.92}
{"smiles": "COc1cccc2c1OCC(C(=O)N1CCC(N3CCOC3=O)CC1)C2", "note": "(stereo not given)", "Percent Effect": 17}
{"smiles": "COCC1CC2(CCN(Cc3ccc(OC)cc3)CC2)CN1C(C)C", "note": "(stereo not given)", "Percent Effect": 1.66}
{"smiles": "CC(OCC(F)(F)F)C(=O)NCc1ccc(-n2cncn2)nc1", "note": "(stereo not given)", "Percent Effect": -8.85}
{"smiles": "CC(C)N(C)S(=O)(=O)N(C)Cc1ccc2c(c1)OCO2", "Percent Effect": -23.7}
{"smiles": "Cc1ccc(N2CCCC3(COCCN(c4nccs4)C3)C2)nn1", "note": "(stereo not given)", "Percent Effect": -17.6}
{"smiles": "O=C(CCc1nc2cccnc2[nH]1)NCc1cccnc1", "Percent Effect": -44}
{"smiles": "CC(=O)N1CCC(Cc2cnc(-c3c(C)n[nH]c3C)cn2)C1", "note": "(stereo not given)", "Percent Effect": -7.52}
{"smiles": "Clc1snnc1CN1CCCCC1Cn1cncn1", "note": "(stereo not given)", "Percent Effect": -12}
{"smiles": "Cc1cccc(N2CCN(C(=O)Nc3cnn(CC(N)=O)c3)CC2)c1", "Percent Effect": -45.6}
{"smiles": "O=C(c1cnccn1)N1CCCC2(COCCN(CC3CC3)C2)C1", "note": "(stereo not given)", "Percent Effect": 9.41}
{"smiles": "CCn1ccnc1CN1CCN(C(C)C(=O)N2CCC(C)CC2)CC1", "note": "(stereo not given)", "Percent Effect": -22.7}
{"smiles": "CCc1ncc2c(n1)CN(CC(=O)Nc1nnc(C)s1)CC2", "Percent Effect": -18.6}
{"smiles": "O=C1CC(c2ccc(C(=O)O)cc2)c2ncn(-c3ccccc3)c2N1", "note": "(stereo not given)", "Percent Effect": -25.4}
